Results filed as inconclusive are left out. Where a call stands in place of a potency, no number is given. The source made the active and inactive calls. Calls follow the shape of the dose curve; as a rule, active = well fitted curve in the direction sought with a large enough effect; inconclusive = small, poorly fitted or top-dose-only effect, or another doubt; inactive = no such curve, though single readings can be large; an effect the other way counts as inactive or inconclusive.
Key:
[1] = qHTS to identify inhibitors of the type 1 interferon - major histocompatibility complex class I in skeletal muscle: primary screen against the NCATS Pharmaceutical Collection (AID 1347407);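 also: luminescence of HiBiT knocked into endogenous HLA-B as interferon-induced MHC class I level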; also: potency is read from the fitted curve at half-maximal effect
Method in brief: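 Compounds […] were added to CRISPR-engineered HLA-B-HiBiT C25cl48 human myoblasts with 4.0 ng/ml IFN-beta. After 24 hrs at 37 C, cells were lysed and HiBiT luminescence measured.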

[2] = molecular target: Protein phosphatase 1D (Homo sapiens) (UniProt O15297); assay: RapidFire Mass Spectrometry qHTS Assay for Modulators of WT P53-Induced Phosphatase 1 (WIP1) (AID 1347424); also: series mostly up to about 63 µM
Method in brief: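 RapidFire MS readout of dephosphorylated VEPPL-S-QETFS product, with 1 uM isotope-labelled peptide standard. Reaction: 10 nM WIP1, 2 uM phosphopeptide substrate, 5 min, room temperature, after 1 h compound preincubation; stopped with 0.5% formic acid.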

[3] = molecular target: Protein phosphatase 1D (Homo sapiens) (UniProt O15297); assay: Rhodamine-PBP qHTS Assay for Modulators of WT P53-Induced Phosphatase 1 (WIP1) (AID 1347425)
Method in brief: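 WIP1 (5 nM final) was preincubated with compound for 1 hour at room temperature. It then dephosphorylated 10 uM VEPPL-pS-QETFS peptide in Tris-HCl pH 7.5 with 30 mM MgCl2. Released Pi was detected by 10 uM Rh-PBP fluorescence (ex 525/em 598 nm) read at 1-min intervals for 11 min, as delta f1 - f0.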

[4] = Primary qHTS for inhibitors of La Crosse Virus (LACV) - induced cell death in SH-SY5Y cells (AID 1508616);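 also: top concentration of the series differs between compounds; higher means more rescue of cells from virus-induced death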
Method in brief: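 SH-SY5Y, 6000 cells/well; cpd via pin tool in DMSO; LACV 0.01 MOI; 6 d 37C 5% CO2; ATPLite, 5 min RT; luminescence normalized to ±virus DMSO controls.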

[5] = molecular target: Calcium and integrin-binding protein 1 (Homo sapiens) (UniProt Q99828); assay: Primary qHTS for Identification of Calcium Integrin Binding Protein 1 (CIB1) Competitor (AID 1508620);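 also: GST tagged CIB1 binding a fluorescein labelled alphaIIb integrin peptide tracer; top concentration of the series differs between compounds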
Method in brief: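 Fluorescence polarization competition: GST-tagged CIB1 (1 uM final) preincubated with compound 15 min at room temperature, then FITC-labelled alphaIIb peptide (100 nM final) added. After 15 min at room temperature, polarization read at Ex 480/Em 540.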

Protein phosphatase 1D (Homo sapiens), sequence (O15297 whole entry, looked up): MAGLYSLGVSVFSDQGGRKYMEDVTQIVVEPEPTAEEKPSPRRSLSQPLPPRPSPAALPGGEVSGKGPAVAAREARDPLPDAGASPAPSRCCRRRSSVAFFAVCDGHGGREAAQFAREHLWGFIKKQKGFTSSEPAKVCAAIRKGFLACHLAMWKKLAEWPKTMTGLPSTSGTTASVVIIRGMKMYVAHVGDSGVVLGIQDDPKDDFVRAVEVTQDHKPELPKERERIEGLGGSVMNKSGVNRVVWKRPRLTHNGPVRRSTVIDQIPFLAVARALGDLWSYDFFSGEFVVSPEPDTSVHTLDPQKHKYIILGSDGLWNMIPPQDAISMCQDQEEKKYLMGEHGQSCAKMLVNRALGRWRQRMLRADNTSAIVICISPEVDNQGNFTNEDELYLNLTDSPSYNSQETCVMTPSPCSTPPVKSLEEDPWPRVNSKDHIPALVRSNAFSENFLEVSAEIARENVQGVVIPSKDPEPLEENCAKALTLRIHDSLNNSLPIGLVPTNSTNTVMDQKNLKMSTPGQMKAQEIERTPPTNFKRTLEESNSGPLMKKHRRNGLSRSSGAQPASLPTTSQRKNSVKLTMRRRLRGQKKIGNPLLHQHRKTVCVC
Calcium and integrin-binding protein 1 (Homo sapiens), sequence (Q99828 whole entry, looked up): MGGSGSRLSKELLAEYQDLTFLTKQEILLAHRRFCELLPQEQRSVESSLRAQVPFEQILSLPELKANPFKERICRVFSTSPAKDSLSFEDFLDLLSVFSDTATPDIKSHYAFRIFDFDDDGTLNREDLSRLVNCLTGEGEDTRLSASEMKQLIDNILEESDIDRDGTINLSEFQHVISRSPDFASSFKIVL

SMILES | Potency [1] | Potency [2] | outcome [3] | Potency [4] | Potency [5]
O=C(O)CNC(=O)c1ccccc1 | inactive | inactive | inactive | inactive | inactive
CCCCCCCCCCCCCCCCOP(=O)([O-])OCC[N+](C)(C)C | inactive | inactive | inactive | inactive | inactive
CC(C)(Oc1ccc(Cl)cc1)C(=O)O | inactive | inactive | inactive | inactive | inactive
CCOC(=O)/C=C(C)/C=C/C=C(C)/C=C/c1c(C)cc(OC)c(C)c1C | inactive | inactive | inactive | inactive | inactive
CC(C)(C)NC(=O)[C@@H]1CN(Cc2cccnc2)CCN1C[C@@H](O)C[C@@H](Cc1ccccc1)C(=O)N[C@H]1c2ccccc2C[C@H]1O | inactive | inactive | inactive | inactive | inactive
Cc1c(F)c(N2CCNC(C)C2)cc2c1c(=O)c(C(=O)O)cn2C1CC1 (stereo not given) | inactive | inactive | inactive | inactive | inactive
CCOC(=O)c1cccc(N)c1 | inactive | inactive | inactive | – | inactive
Cc1ccc(Nc2c(F)cccc2Cl)c(CC(=O)O)c1 | inactive | inactive | inactive | inactive | inactive
CCCCOc1cc(C(=O)NCCN(CC)CC)c2ccccc2n1 | inactive | inactive | inactive | inactive | inactive
CC(=O)OCC(=O)[C@@]1(O)CC[C@H]2[C@@H]3CCC4=CC(=O)C=C[C@]4(C)[C@H]3[C@@H](O)C[C@@]21C | inactive | inactive | inactive | inactive | inactive
CC[C@@H](CO)NCCN[C@@H](CC)CO | inactive | inactive | inactive | inactive | inactive
OC(CCN1CCCCC1)(c1ccccc1)c1ccccc1 | inactive | inactive | inactive | inactive | inactive
Clc1ccc2c(c1)CCc1cccnc1C2=C1CCNCC1 | inactive | inactive | inactive | inactive | inactive
CN(C/C=C/c1ccccc1)Cc1cccc2ccccc12 | inactive | inactive | inactive | inactive | inactive
CCN(CC)C(=O)N1CCN(C)CC1 | inactive | inactive | inactive | inactive | inactive
CCCCN1CCCC1C(=O)Nc1c(C)cc(C)cc1C (stereo not given) | inactive | inactive | inactive | inactive | inactive
CN1CCN(CCCN2c3ccccc3Sc3ccc(S(=O)(=O)N(C)C)cc32)CC1 | inactive | inactive | inactive | inactive | inactive
CCCCC1=NC2(CCCC2)C(=O)N1Cc1ccc(-c2ccccc2-c2nn[nH]n2)cc1 | inactive | inactive | inactive | inactive | inactive
O=C1OCCN1/N=C/c1ccc([N+](=O)[O-])o1 | inactive | inactive | – | inactive | inactive
Cc1nc2n(c(=O)c1CCN1CCC(c3noc4cc(F)ccc34)CC1)CCC[C@H]2O | inactive | inactive | inactive | – | inactive
Cc1ccnc(NS(=O)(=O)c2ccc(N)cc2)n1 | inactive | inactive | – | inactive | –
COc1cc(C=C2CCC/C(=C\c3ccc(O)c(OC)c3)C2=O)ccc1O | 14.9 µM (active) | inactive | – | inactive | inactive
CC1=C(C(=O)O)N2C(=O)[C@@H](NC(=O)[C@H](N)c3ccc(O)cc3)[C@H]2SC1 | inactive | inactive | inactive | – | inactive
CC(O)(P(=O)(O)O)P(=O)(O)O | inactive | inactive | – | inactive | inactive
CCN(CCCCOC(=O)c1ccc(OC)c(OC)c1)C(C)Cc1ccc(OC)cc1 (stereo not given) | inactive | inactive | inactive | – | inactive
Oc1c(I)cc(I)c2cccnc12 | inactive | inactive | inactive | – | inactive
CN1CCCC(CC2c3ccccc3Sc3ccccc32)C1 (stereo not given) | inactive | inactive | inactive | – | inactive
C[C@@H](CN(C)C)CN1c2ccccc2Sc2ccccc21 | inactive | inactive | – | inactive | inactive
Cc1c(C)n(Cc2ccccc2)c2ccc(C(=O)OCCN(C)C)cc12 | inactive | inactive | – | inactive | inactive
O=C(CCCN1CCC(O)(c2ccc(Br)cc2)CC1)c1ccc(F)cc1 | inactive | inactive | – | inactive | –

— PubChem BioAssay (NCATS)
